Screens as filed in PubChem BioAssay.
Shown are actives, neighbours in structure and some others; about 4.2% of the full set was active somewhere.
TIM10 inh: growth inhibitors of TIM10 yeast strain; S. cerevisiae TIM10 strain growth, BacTiter-Glo luminescence, 24 h; inhibition, % at 10 µM; 1.4% of 330,000 active;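 active = inhibition of 40% or more at the single tested concentration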;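 note: wild-type TIM10 isogenic control strain grown at permissive 25 °C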
tim23-1 inh: growth inhibitors of tim23-1 mutant yeast | S. cerevisiae tim23-1 growth, BacTiter-Glo luminescence, 24 h | inhibition, % at 20 µM | 1.3% of 330,000 active;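 active = growth inhibition of the mutant yeast at or above 50%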;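 note: temperature-sensitive mutant grown at 25 °C; plate controls were DMSO-treated mutant yeast for no effect and medium wells lacking yeast for full effect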
PfHsp90 yeast 2: reduces growth (ATP signal) of yeast expressing P. falciparum Hsp90 | S. cerevisiae expressing PfHsp90, BacTiter-Glo ATP, 48 h; yeast lacking PDR1 and PDR3 efflux regulators | 0.32% of 310,000 active | inhibition, % at 9.4 µM | AID 504621;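 active = every replicate shows inhibition above about 80%, whatever the replicate mean, limit read from the data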;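 note: 0% = DMSO neutral controls and 100% = 20 µM radicicol positive controls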
NALP1 yeast inh: inhibitors of NALP1 inflammasome in yeast | S. cerevisiae NALP1/ASC/caspase-1 growth, X-gal OD620, 72 h | inhibition, % at 10 µM | 0.61% of 280,000 active | AID 2071; in the data active = inhibition mostly above about 24%, no sharp cut-off; inactive = mostly below about 32%
tim10-1 inh: inhibits growth of tim10-1 mutant yeast; 2.2% of 330,000 active; inhibition, % at 20 µM; S. cerevisiae tim10-1 ts strain growth, BacTiter-Glo, 24 h;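 active = inhibition of at least 40%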;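 note: mutant grown at 25 °C; 0% = DMSO wells with yeast and 100% = wells holding no yeast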
NLRP3 yeast inh: blocks the NALP3 inflammasome reconstituted in yeast | inhibition, % at 10 µM | Yeast reconstituted NLRP3/ASC/caspase-1, beta-gal luminescence, 24 h | 0.39% of 330,000 active | AID 2825;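 active = inhibition of 50% or more; inactive = inhibition below 50%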;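 note: plate controls were induced DMSO wells for no effect and uninduced yeast grown without galactose for full effect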
tim10-1 confirm: tim10-1 yeast growth inhibition, confirmed. S. cerevisiae tim10-1 ts strain growth, BacTiter-Glo, 24 h. 56% of 7,400 active. inhibition, % at 20 µM. shares compounds with tim10-1 inh. AID 463213;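 active = inhibition of yeast growth at or above a set limit in either of two repeat tests at 20 µM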;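 note: tim10-1 mutant grown at permissive 25 °C to find synthetic lethal compounds; 0% = DMSO yeast wells and 100% = medium wells without yeast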
Starred values were filed as active, the others as inactive; x = not tested or not shown.

SMILES | TIM10 inh | tim23-1 inh | PfHsp90 yeast 2 | NALP1 yeast inh | tim10-1 inh | NLRP3 yeast inh | tim10-1 confirm
CC(=O)c1cccc(N(CC(=O)NC2CCCC2)C(=O)c2csnn2)c1 | 3 | -2 | -13 | 2 | -6 | -2 | x
COc1ccc(CC(=O)Nc2cc(Cl)ccc2C(=O)O)cc1 | 6 | 11 | -24 | 0 | -2 | 17 | x
O=C(Oc1ccc(C(=S)N2CCOCC2)cc1)c1ccc([N+](=O)[O-])cc1[N+](=O)[O-] | 4 | 35 | -8 | 8 | 35 | 6 | x
COc1ccc(C(=O)NC2CCCc3c2cnn3-c2cc(F)cc(F)c2)c(OC)c1OC (stereo not given) | 12 | 39 | -32 | 7 | 41* | 5 | 28*
O=C(Nc1ccccc1)c1cccnc1NCCc1ccccc1 | 28 | 44 | 23 | 3 | 40* | 10 | 32*
COC(=O)c1ccc(COc2ccccc2/C=C(\C#N)C(=O)Nc2c(C)cc(C)cc2C)cc1 | 2 | 30 | -25 | 30 | 47* | 9 | 13
CCOC(=O)C1CCN(C2CC(=O)N(c3ccc(OCC)cc3)C2=O)CC1 (stereo not given) | 10 | 22 | -54 | -14 | 32 | 16 | x
CC(=O)C1=C(C)N(Cc2ccccc2)C(=O)N[C@@H]1c1cccc(C(F)(F)F)c1 | 24 | 38 | -15 | 32 | 41* | 16 | 26
CC(C)CNC(=O)/C(C#N)=C1\N=C(NC(=O)c2ccco2)c2ccccc21 | 27 | 38 | 12 | 10 | 47* | 12 | -3
COc1ccc(-n2c(C(C)n3nc(C)c([N+](=O)[O-])c3C)n[nH]c2=S)cc1 (stereo not given) | -7 | -7 | -26 | -18 | 4 | 8 | x
Cn1c(=O)[nH]c(=O)c2c1nc(N1CCCCCC1)n2CCCSc1nnnn1-c1ccccc1 | 15 | 17 | x | 24 | 41* | -2 | 24
Cc1nn(-c2ccccc2)c(OC(=O)c2cccs2)c1S(=O)(=O)c1ccc([N+](=O)[O-])cc1 | 8 | 18 | x | 14 | 0 | 12 | x
COc1ccc(C(=O)Nc2ccc(OCc3ccccc3)cc2)cc1[N+](=O)[O-] | 1 | 2 | x | 14 | 4 | 12 | x
O=C(NCc1ccco1)c1cc2ccc(O)cc2oc1=O | 34 | 44 | x | -2 | 55* | 1 | 46*
Cc1nn2c(c1-c1ccc(Cl)cc1)N=C(c1ccco1)CC2c1ccccc1 (stereo not given) | 39 | 38 | -11 | 12 | 42* | 4 | 34*
CC(C)(C)NC(=O)COc1ccc2oc3c(c2c1)CCCC3 | -3 | 21 | -38 | -3 | 14 | 28 | x
CC(=O)Nc1ccc(NC(=O)CSc2nc(N)c(NC(=O)c3ccccc3F)c(=O)[nH]2)cc1 | -1 | -10 | 0 | 6 | -16 | 12 | x
Cc1ccc(Cn2ncc3c(NN)ncnc32)cc1 | 26 | 30 | -12 | -10 | 27 | -17 | x
CC(=O)N1CCc2cc(S(=O)(=O)C(C)CC(=O)Nc3ccc(OC(F)(F)F)cc3)ccc21 (stereo not given) | 4 | 13 | 11 | 12 | 1 | -15 | x
Cc1cc(C)c2c(NC(=S)NC(=O)c3ccccc3)nn(C)c2n1 | 4 | 28 | -12 | -10 | 50* | 15 | 21
CCOC(=O)C(C)(C)Oc1cccc2c1S(=O)(=O)c1ccccc1-2 | 3 | 25 | 13 | x | 25 | 20 | x
COc1ccc(S(=O)(=O)N2CCOCC2)cc1NC(=O)c1cccc(Cl)c1 | 6 | 7 | 4 | 26 | 6 | 0 | x
COc1ccc(NC(=O)c2ccc(CN3CCN(c4ccccc4)CC3)cc2)cc1OC | 4 | 17 | 4 | 4 | 28 | 17 | x
COC(CN(C(=O)CCl)C(C(=O)NC1CCCCC1)c1ccccc1C)OC (stereo not given) | 39 | 36 | -10 | 22 | 43* | 10 | 32*
CN(C(=O)c1nn(C)c2c1CSc1ccccc1-2)c1ccccc1Cl | 12 | 41 | -1 | 11 | 41* | 22 | 6
SMILES | TIM10 inh | tim23-1 inh | PfHsp90 yeast 2 | NALP1 yeast inh | tim10-1 inh | NLRP3 yeast inh | tim10-1 confirm
Cc1cc(C(=O)NN=C2CCCCCC2)c(C)o1 | 1 | 13 | 8 | x | 80* | -3 | 5
COc1cc2[nH]c(C(=O)N3CCC(Cc4ccccc4)CC3)cc2c(OC)c1OC | 12 | 34 | -38 | 11 | 44* | 10 | 16
CCCCN1C(=O)c2ccc(C(=O)Nc3ccccc3N3CCOCC3)cc2C1=O | 19 | -12 | x | -1 | 43* | 9 | -4
CCCc1nc(SC)[nH]c(=O)c1C | -10 | 4 | 12 | -5 | -1 | -3 | x
CC(=O)Nc1ccc(C(=O)OCc2ccc(F)cc2)cc1 | 27 | -25 | -97 | 26 | 42* | 46 | 23
O=C(Nc1ccon1)c1cc2c(s1)CCCCCC2 | 33 | 43 | -20 | -8 | 52* | -32 | 40*
N#Cc1cccc(C#N)c1Oc1ccc(N)cc1 | 33 | 12 | -12 | x | 6 | 11 | x
CC(=O)c1cc(NC(=O)c2ccc(Cl)cc2)c(=O)oc1/C=C/N(C)C | 28 | 14 | 22 | 38 | 46* | 25 | 28
CC1=NNC(=O)/C1=C\c1cn(-c2ccccc2)nc1-c1ccc(F)cc1 | x | x | x | 8 | x | x | x
O=c1onc(-c2ccc(Cl)cc2)n1Cc1ccc(F)cc1 | 17 | 11 | -19 | 20 | 5 | -1 | x
CC(=O)Nc1ccc(Nc2nc(-c3ccccc3)nc3ccccc23)cc1 | 35 | 23 | -9 | 7 | 48* | 15 | 34*
S=C(NCCc1ccccc1)Nc1ccc(Nc2ccccc2)cc1 | 26 | 47 | -33 | -3 | 52* | 29 | 34*
Cc1ccc(-c2csc3ncnc(-n4nnc5ccccc54)c23)cc1C | 25 | 38 | 6 | 27 | 42* | 0 | 31*
COc1ccc(-n2ncc3c2CC(C)(C)CC3NC(=O)c2ccc(OC)o2)cc1 (stereo not given) | 8 | 24 | 4 | 10 | 16 | 7 | x
Cc1c(C)n(CC(O)CNCCO)c2ccccc12 (stereo not given) | -4 | -1 | 18 | -1 | 8 | 14 | x
COc1cn(-c2ccccc2)nc1C(=O)Nc1ccccc1 | 18 | 19 | 2 | 13 | -11 | 26 | x
CC(=O)Oc1ccc(-c2nc(-c3cccnc3)no2)cc1 | 33 | 42 | 62 | 9 | 43* | 34 | 49*
O=[N+]([O-])c1ccc(/C=N/n2c(CO)nc3ccccc32)s1 | 0 | 14 | -4 | 28 | 4 | 13 | x
COc1ccc(S(=O)(=O)N2CCN(C(=O)C3CC(=O)N(c4ccccc4F)C3)CC2)cc1OC (stereo not given) | x | x | 3 | x | x | x | x
COc1ccc(OCC(=O)Nc2cc(NC(=O)c3ccco3)ccc2OC)cc1 | 1 | 12 | 3 | 1 | -55 | 6 | x
O=C(COc1ccccc1)Nc1cc(NC(=O)COc2ccccc2)cc(C(=O)O)c1 | -5 | 3 | -13 | -4 | -2 | 21 | x
